# Results filed as inconclusive are left out. Activity calls are given as the source filed them. Rule for the calls, unless noted: active = hit-call score of the fitted dose curve at least 0.9, where 1 is the maximum; inactive = score below 0.9.
# Assays:
# [1] = target: Paired box protein Pax-6 (Homo sapiens) (UniProt P26367); assay: ATG_Pax6_CIS: Attagene CIS-FACTORIAL HepG2 Assay for human Paired Box 6 (PAX6) (AID 2282956); details: HepG2 CIS-FACTORIAL PAX6 reporter transcription, RNA readout; actives raise or lower the signal
# Paired box protein Pax-6 (Homo sapiens), sequence (P26367 whole entry, looked up): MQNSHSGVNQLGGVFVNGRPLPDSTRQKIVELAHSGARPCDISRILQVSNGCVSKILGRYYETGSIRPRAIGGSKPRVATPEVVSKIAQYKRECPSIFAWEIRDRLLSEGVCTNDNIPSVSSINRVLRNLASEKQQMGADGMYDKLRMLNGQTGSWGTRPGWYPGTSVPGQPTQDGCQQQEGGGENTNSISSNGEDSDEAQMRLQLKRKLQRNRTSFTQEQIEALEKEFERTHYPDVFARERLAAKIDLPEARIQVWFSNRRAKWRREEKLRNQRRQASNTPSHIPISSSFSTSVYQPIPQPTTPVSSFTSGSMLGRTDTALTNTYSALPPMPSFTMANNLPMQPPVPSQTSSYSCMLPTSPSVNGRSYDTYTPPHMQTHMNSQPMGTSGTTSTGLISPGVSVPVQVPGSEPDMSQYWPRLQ
# In short: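 Values derive from bidirectional curve fitting of reporter mRNA signal relative to DMSO. HepG2 cells bearing transfected cis-regulated MRTUs were exposed for 24 h; transcripts were read by RT-PCR and capillary electrophoresis.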
# [2] = ATG_RORE_CIS: Attagene CIS-FACTORIAL HepG2 Assay for human RAR-related Orphan Receptor Element (RORE) (AID 2282959); details: HepG2 Attagene cis-factorial RORE reporter, mRNA; actives raise or lower the signal
# In short: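 Readout: fluorescent reporter mRNA by RT-PCR plus capillary electrophoresis, 24 h after dosing transfected HepG2 cells. Endogenous transcription factor activity on a cis promoter element is measured. Gain or loss of signal fitted against DMSO.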
# [3] = ATG_Sox_CIS: Attagene CIS-FACTORIAL HepG2 Assay for human SRY-box transcription factor (SOX) (AID 2282960); details: HepG2 Attagene cis-factorial SOX reporter, mRNA; actives raise or lower the signal
# In short: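 Read-out: fluorescent RT-PCR products of SOX1-linked reporter transcripts resolved by capillary electrophoresis, fitted bidirectionally against DMSO. Transiently transfected HepG2 cells, 24 h after chemical exposure, endogenous transcription factor activity.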
# [4] = target: Transcription factor Sp1 (Homo sapiens) (UniProt P08047); assay: ATG_Sp1_CIS: Attagene CIS-FACTORIAL HepG2 Assay for human Specificity Protein 1 (Sp1) (AID 2282961); details: HepG2 Sp1 cis-reporter transcription, actives raise or lower the signal
# Transcription factor Sp1 (Homo sapiens), sequence (P08047 whole entry, looked up): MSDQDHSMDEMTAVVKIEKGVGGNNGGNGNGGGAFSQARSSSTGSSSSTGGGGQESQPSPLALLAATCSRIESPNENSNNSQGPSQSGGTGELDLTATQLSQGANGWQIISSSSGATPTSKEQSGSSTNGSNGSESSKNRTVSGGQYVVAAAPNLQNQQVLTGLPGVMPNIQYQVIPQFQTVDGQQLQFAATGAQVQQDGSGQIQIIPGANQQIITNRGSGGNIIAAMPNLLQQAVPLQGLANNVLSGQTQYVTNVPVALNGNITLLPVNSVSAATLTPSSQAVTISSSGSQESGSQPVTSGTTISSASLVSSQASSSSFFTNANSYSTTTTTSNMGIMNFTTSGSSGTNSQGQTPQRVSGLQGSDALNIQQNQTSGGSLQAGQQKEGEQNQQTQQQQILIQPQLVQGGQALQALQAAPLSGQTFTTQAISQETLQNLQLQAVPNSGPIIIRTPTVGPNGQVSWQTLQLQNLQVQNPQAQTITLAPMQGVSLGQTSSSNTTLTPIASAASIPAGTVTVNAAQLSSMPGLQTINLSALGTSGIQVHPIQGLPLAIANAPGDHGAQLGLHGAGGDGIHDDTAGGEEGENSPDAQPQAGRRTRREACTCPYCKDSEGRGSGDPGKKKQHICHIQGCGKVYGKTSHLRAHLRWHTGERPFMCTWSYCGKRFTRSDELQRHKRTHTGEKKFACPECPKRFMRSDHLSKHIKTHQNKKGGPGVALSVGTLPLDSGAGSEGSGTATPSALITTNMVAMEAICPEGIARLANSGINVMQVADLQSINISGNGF
# In short: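 Read-out: fluorescence of 6-FAM-labeled, HpaI-digested RT-PCR products separated by capillary electrophoresis. HepG2 cells carried transfected cis-element reporter units and were exposed to chemicals for 24 h; gain or loss of signal fitted relative to DMSO.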
# [5] = ATG_SREBP_CIS: Attagene CIS-FACTORIAL HepG2 Assay for human Sterol Regulatory Element Binding (SREBP) (AID 2282962); details: HepG2 Attagene cis-factorial SREBP reporter, mRNA; actives raise or lower the signal
# In short: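 Values derive from bidirectional curve fitting with DMSO as baseline. The underlying measurement is reporter mRNA from cis-element-regulated units in transiently transfected HepG2, quantified by RT-PCR and capillary electrophoresis after 24 h exposure.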
# [6] = target: Signal transducer and activator of transcription 3 (Homo sapiens) (UniProt P40763); assay: ATG_STAT3_CIS: Attagene CIS-FACTORIAL HepG2 Assay for human Signal Transducer and Activator of Transcription 3 (STAT3) (AID 2282963); details: HepG2, Attagene cis-factorial STAT3 reporter transcription; actives raise or lower the signal
# Signal transducer and activator of transcription 3 (Homo sapiens), sequence (P40763 whole entry, looked up): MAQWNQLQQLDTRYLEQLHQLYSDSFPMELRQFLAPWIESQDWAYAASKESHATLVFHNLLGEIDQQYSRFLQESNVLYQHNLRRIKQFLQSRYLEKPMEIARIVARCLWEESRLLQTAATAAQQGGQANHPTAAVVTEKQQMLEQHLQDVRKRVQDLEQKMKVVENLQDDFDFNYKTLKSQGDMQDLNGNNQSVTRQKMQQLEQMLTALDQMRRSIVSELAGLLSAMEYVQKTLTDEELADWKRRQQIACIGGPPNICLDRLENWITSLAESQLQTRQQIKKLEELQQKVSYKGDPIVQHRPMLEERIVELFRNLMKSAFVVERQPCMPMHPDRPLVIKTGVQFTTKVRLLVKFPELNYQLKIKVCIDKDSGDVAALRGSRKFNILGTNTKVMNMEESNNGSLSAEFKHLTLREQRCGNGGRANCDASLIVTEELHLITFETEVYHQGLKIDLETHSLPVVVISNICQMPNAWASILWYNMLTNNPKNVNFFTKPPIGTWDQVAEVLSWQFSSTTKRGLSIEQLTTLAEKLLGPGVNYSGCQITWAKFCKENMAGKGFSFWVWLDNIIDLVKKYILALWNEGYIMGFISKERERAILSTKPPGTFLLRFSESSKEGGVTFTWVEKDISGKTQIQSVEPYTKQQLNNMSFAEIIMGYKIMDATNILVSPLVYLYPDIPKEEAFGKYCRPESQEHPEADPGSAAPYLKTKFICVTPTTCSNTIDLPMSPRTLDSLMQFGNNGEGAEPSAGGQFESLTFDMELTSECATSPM
# In short: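 Cis-factorial format: endogenous transcription factors in HepG2 drive transfected reporter units. After 24 h treatment, reporter RNA was reverse-transcribed, amplified, FAM-labelled and HpaI-digested before CE analysis; activity scored in both directions against DMSO.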
# [7] = ATG_TA_CIS: Attagene CIS-FACTORIAL HepG2 Assay for human TA Basal Promoter (AID 2282964); details: HepG2 Attagene CIS-factorial TA basal promoter reporter; actives raise or lower the signal
# In short: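 Transfected HepG2, 24 h compound exposure; RNA → RT-PCR → FAM primer extension → HpaI cut → CE fluorescence. Gain/loss-of-signal fitted against DMSO negative control. Background-control readout.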
# [8] = ATG_TCF_b_cat_CIS: Attagene CIS-FACTORIAL HepG2 Assay for human T-Cell-Factor with beta-catenin (TCF/b-cat) (AID 2282965); details: HepG2 TCF/beta-catenin cis-reporter transcription, actives raise or lower the signal
# In short: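 Endogenous TCF/LEF activity read as reporter transcript level via RT-PCR and capillary electrophoresis fluorescence in transfected HepG2, 24 h exposure; gain or loss of signal fitted against DMSO controls.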
# [9] = ATG_TAL_CIS: Attagene CIS-FACTORIAL HepG2 Assay for human TAL Basal Promoter (AID 2282966); details: HepG2 Attagene cis-factorial TAL promoter reporter; actives raise or lower the signal;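 note: background control endpoint measuring basal TAL promoter reporter mRNA not a specific factor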
# In short: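 Human hepatoma HepG2 cells, transfected with promoter-regulated reporter units, were treated 24 h. Reporter transcript levels, measured through RT-PCR and capillary electrophoresis, were fitted for gain or loss relative to DMSO.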
# [10] = target: Estrogen receptor (Homo sapiens) (UniProt P03372); assay: ATG_ERa_TRANS: Attagene TRANS-FACTORIAL HepG2 Assay for human Estrogen Receptor alpha (ERa) (AID 2282970; active = hit-call score of the fitted dose curve at least 0.9, where 1 is the maximum); details: HepG2 Attagene TRANS ERa GAL4 reporter, mRNA
# Estrogen receptor (Homo sapiens), sequence (P03372 whole entry, looked up, the tested form may be a part): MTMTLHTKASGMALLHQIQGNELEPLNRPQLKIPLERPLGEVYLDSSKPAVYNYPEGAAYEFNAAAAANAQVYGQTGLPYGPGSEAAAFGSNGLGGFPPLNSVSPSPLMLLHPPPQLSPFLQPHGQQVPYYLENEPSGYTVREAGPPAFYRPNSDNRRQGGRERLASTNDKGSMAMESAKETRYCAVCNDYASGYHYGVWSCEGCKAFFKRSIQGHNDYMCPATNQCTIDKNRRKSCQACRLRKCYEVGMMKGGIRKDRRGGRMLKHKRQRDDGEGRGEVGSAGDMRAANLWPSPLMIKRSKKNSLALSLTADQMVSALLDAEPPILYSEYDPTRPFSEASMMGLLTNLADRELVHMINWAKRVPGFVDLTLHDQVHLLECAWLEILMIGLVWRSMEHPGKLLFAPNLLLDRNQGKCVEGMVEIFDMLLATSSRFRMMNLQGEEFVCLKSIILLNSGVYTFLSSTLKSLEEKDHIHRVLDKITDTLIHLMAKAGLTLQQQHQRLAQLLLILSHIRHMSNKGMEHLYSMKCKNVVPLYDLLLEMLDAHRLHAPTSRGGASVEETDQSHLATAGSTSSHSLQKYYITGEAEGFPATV
# In short: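 Signal derives from fluorescence of labelled reporter PCR fragments separated by capillary electrophoresis. HepG2 cells transiently carrying multiple GAL4-UAS reporter units were treated 24 hours, and induction above DMSO baseline was fitted as activity.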
# [11] = target: X-box-binding protein 1 (Homo sapiens) (UniProt P17861); assay: ATG_Xbp1_CIS: Attagene CIS-FACTORIAL HepG2 Assay for human X-box Binding Protein 1 (XBP1) (AID 2282972); details: HepG2 XBP1 cis-element reporter, Attagene multiplex; actives raise or lower the signal
# X-box-binding protein 1 (Homo sapiens), sequence (P17861 whole entry, looked up): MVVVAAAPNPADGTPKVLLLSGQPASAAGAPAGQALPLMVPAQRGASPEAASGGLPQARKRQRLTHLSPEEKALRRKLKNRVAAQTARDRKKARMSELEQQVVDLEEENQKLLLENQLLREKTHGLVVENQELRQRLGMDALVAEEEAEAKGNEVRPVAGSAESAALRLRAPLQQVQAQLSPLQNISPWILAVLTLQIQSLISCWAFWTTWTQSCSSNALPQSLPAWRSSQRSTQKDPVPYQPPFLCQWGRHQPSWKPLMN
# In short: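 Human hepatoma HepG2, cis-element reporter system, 24 h treatment; mRNA quantified by RT-PCR/CE fluorescence; fit relative to DMSO.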
# [12] = ATG_M_19_TRANS: Attagene TRANS-FACTORIAL HepG2 Assay for M19 Transcription Factor (Internal Marker) (AID 2282974; active = hit-call score of the fitted dose curve at least 0.9, where 1 is the maximum); details: HepG2 Attagene TRANS-FACTORIAL M19 internal marker reporter
# In short: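 24 h chemical exposure of transiently transfected HepG2 (MRTU library). RNA → oligo(dT) RT → PCR → 6-FAM labelling → HpaI cut → CE fluorescence. Positive-direction fit vs DMSO baseline; background internal-marker readout.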
# [13] = ATG_PPRE_CIS: Attagene CIS-FACTORIAL HepG2 Assay for human Peroxisome Proliferator-activated Response Element (PPRE) (AID 2282958); details: HepG2 PPRE cis-element reporter, Attagene transcription factor profiling; actives raise or lower the signal
# In short: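 Read-out: fluorescent reporter mRNA fragments resolved by capillary electrophoresis after RT-PCR. HepG2 cells carried transiently transfected PPRE-driven cis reporter constructs and were dosed for 24 h; gain or loss of signal fitted relative to DMSO.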
# [14] = ATG_TGFb_CIS: Attagene CIS-FACTORIAL HepG2 Assay for human Transforming Growth Factor (TGF) (AID 2282967); details: HepG2 Attagene CIS TGFb reporter, mRNA transcription; actives raise or lower the signal
# In short: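 Readout: fluorescently labeled reporter cDNA fragments resolved by capillary electrophoresis after RT-PCR. Transfected HepG2 cells dosed for 24 h; endogenous TF activity at TGFB1-linked cis element; gain or loss fitted relative to DMSO.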
# [15] = ATG_VDRE_CIS: Attagene CIS-FACTORIAL HepG2 Assay for human Vitamin D Receptor Element (VDRE) (AID 2282968); details: HepG2 VDRE cis-reporter transcription, actives raise or lower the signal
# In short: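 Measures endogenous factor activity through cis-element-driven reporter transcripts in transiently transfected HepG2. Cells are treated 24 h; reporter mRNA is quantified by RT-PCR and capillary electrophoresis; fitting is bidirectional.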
# [16] = target: Steroid hormone receptor ERR1 (Homo sapiens) (UniProt P11474); assay: ATG_ERRa_TRANS: Attagene TRANS-FACTORIAL HepG2 Assay for human Estrogen-Related Receptor alpha (ERRa) (AID 2282971; active = hit-call score of the fitted dose curve at least 0.9, where 1 is the maximum); details: HepG2 Attagene TRANS reporter, ERRa transactivation
# Steroid hormone receptor ERR1 (Homo sapiens), sequence (P11474 whole entry, looked up, the tested form may be a part): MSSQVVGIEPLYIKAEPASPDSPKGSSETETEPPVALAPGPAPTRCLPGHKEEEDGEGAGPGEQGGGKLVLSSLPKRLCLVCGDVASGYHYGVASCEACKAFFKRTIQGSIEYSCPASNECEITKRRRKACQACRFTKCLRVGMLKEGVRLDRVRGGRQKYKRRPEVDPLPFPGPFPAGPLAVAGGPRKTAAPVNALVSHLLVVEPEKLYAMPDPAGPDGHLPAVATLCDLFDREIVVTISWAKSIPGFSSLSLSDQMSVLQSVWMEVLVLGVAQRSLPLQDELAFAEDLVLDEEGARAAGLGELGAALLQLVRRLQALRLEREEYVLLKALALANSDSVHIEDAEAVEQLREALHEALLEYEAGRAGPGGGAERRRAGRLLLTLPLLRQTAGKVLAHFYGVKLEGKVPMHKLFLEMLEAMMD
# In short: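 Signal gain relative to DMSO for an ERRa-Gal4 chimeric receptor, read as reporter mRNA by RT-PCR/capillary electrophoresis. Human HepG2 liver cells, transient multiplex reporter transfection, 24 h chemical exposure.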
# [17] = ATG_GAL4_TRANS: Attagene TRANS-FACTORIAL HepG2 Assay for GAL4 (Internal Marker) (AID 2282976; active = hit-call score of the fitted dose curve at least 0.9, where 1 is the maximum); details: HepG2 Attagene TRANS GAL4 internal marker reporter
# In short: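 Liver HepG2 line bearing multiplexed GAL4-UAS reporter constructs; 24 h chemical treatment. Transcripts were quantified as fluorescent fragments on capillary electrophoresis after RT-PCR and HpaI cut, with activity fitted upward from DMSO.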
# [18] = target: Nuclear receptor subfamily 1 group I member 3 (Homo sapiens) (UniProt Q14994); assay: ATG_CAR_TRANS: Attagene TRANS-FACTORIAL HepG2 Assay for human Constitutive Androstane Receptor (CAR) (AID 2282969; active = hit-call score of the fitted dose curve at least 0.9, where 1 is the maximum;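 note: activators raise reporter mRNA above DMSO so AC50 marks induction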); details: HepG2 Attagene TRANS-FACTORIAL CAR reporter
# Nuclear receptor subfamily 1 group I member 3 (Homo sapiens), sequence (Q14994 whole entry, looked up, the tested form may be a part): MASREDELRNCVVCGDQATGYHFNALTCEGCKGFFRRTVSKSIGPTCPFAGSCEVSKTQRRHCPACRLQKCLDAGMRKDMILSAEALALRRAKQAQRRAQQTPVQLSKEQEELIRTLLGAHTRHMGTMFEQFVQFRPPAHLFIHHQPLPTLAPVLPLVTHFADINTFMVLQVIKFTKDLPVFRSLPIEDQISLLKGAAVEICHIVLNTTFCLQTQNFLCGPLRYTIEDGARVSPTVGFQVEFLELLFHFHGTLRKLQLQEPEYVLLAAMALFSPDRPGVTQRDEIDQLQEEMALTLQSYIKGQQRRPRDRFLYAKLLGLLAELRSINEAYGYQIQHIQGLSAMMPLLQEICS
# In short: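 Signal is reporter mRNA induction relative to DMSO, measured 24 h after dosing by RT-PCR with fluorescent primer extension and capillary electrophoresis. Human HepG2 liver cells carried transiently transfected chimeric NR-Gal4/GAL4-UAS reporter constructs.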
# [19] = target: Estrogen-related receptor gamma (Homo sapiens) (UniProt P62508); assay: ATG_ERRg_TRANS: Attagene TRANS-FACTORIAL HepG2 Assay for human Estrogen-Related Receptor gamma (ERRg) (AID 2282977; active = hit-call score of the fitted dose curve at least 0.9, where 1 is the maximum;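 note: hits increase reporter signal over DMSO so potencies reflect activators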); details: HepG2 Attagene TRANS reporter, ERRg transactivation
# Estrogen-related receptor gamma (Homo sapiens), sequence (P62508 whole entry, looked up, the tested form may be a part): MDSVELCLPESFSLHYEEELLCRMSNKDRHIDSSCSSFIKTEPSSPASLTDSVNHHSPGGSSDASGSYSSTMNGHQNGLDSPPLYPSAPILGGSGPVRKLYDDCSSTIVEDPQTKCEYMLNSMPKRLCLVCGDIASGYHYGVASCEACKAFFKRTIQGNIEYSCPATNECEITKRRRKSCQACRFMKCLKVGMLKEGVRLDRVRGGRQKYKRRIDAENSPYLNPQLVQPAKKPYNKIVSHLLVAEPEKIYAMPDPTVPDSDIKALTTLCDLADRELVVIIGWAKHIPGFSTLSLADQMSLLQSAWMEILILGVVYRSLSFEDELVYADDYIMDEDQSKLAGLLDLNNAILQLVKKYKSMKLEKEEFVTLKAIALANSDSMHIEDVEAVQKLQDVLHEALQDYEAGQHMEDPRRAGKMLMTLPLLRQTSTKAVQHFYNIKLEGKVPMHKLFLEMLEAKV
# In short: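 Readout: fluorescent reporter-mRNA fragments resolved by capillary electrophoresis after RT-PCR and HpaI cut. Cells: transiently transfected HepG2 carrying GAL4-UAS reporters driven by exogenous NR-Gal4 chimeras, dosed 24 h. Activity fitted upward relative to DMSO baseline.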
smiles,measurement,setting,value
Cc1cnc(NC(=O)C2=C(O)c3ccccc3S(=O)(=O)N2C)s1,outcome,[1],inactive
same,outcome,[2],inactive
same,outcome,[3],inactive
same,outcome,[4],inactive
same,outcome,[5],inactive
same,outcome,[6],inactive
same,outcome,[7],inactive
same,outcome,[8],inactive
same,outcome,[9],inactive
same,outcome,[10],inactive
same,outcome,[11],inactive
same,outcome,[12],inactive
O=C(/C=C/C=C/c1ccc2c(c1)OCO2)N1CCCCC1,outcome,[1],inactive
same,outcome,[13],inactive
same,outcome,[2],inactive
same,outcome,[3],inactive
same,outcome,[4],inactive
same,outcome,[6],inactive
same,outcome,[8],inactive
same,AC50,[9],100 µM (active)
same,outcome,[14],inactive
same,AC50,[15],2.53 µM (active)
same,outcome,[10],inactive
same,outcome,[16],inactive
same,outcome,[11],inactive
same,outcome,[12],inactive
same,outcome,[17],inactive
CCCCC(CC)COC(=O)c1ccccc1O (stereo unspecified),outcome,[1],inactive
same,outcome,[13],inactive
same,outcome,[2],inactive
same,outcome,[3],inactive
same,outcome,[5],inactive
same,outcome,[6],inactive
same,outcome,[7],inactive
same,outcome,[8],inactive
same,outcome,[9],inactive
same,outcome,[14],inactive
same,outcome,[15],inactive
same,outcome,[18],inactive
same,AC50,[10],50 µM (active)
same,outcome,[16],inactive
same,outcome,[11],inactive
same,outcome,[19],inactive
OC1OCCOC1O (stereo unspecified),outcome,[1],inactive
same,outcome,[2],inactive
same,outcome,[3],inactive
same,outcome,[4],inactive
same,outcome,[5],inactive
same,outcome,[6],inactive
same,outcome,[7],inactive
same,outcome,[8],inactive
same,outcome,[9],inactive
same,outcome,[14],inactive
same,outcome,[15],inactive
same,outcome,[18],inactive
same,outcome,[10],inactive
same,outcome,[11],inactive
same,outcome,[17],inactive
O=C1CCCN1CCO,outcome,[1],inactive
same,outcome,[13],inactive
same,outcome,[3],inactive
same,outcome,[4],inactive
same,outcome,[5],inactive
same,outcome,[6],inactive
same,outcome,[7],inactive
same,outcome,[8],inactive
same,outcome,[9],inactive
same,outcome,[14],inactive
same,outcome,[15],inactive
same,outcome,[18],inactive
same,outcome,[10],inactive
same,outcome,[11],inactive
same,outcome,[12],inactive
C=CC(=O)OCCOC(=O)C=C,AC50,[1],14.9 µM (active)
same,AC50,[2],27.3 µM (active)
same,outcome,[3],inactive
same,AC50,[4],25.3 µM (active)
same,outcome,[7],inactive
same,AC50,[8],26.7 µM (active)
same,outcome,[9],inactive
same,outcome,[14],inactive
same,AC50,[15],10.5 µM (active)
same,outcome,[11],inactive
O=C(c1ccccc1)c1ccc(O)c(O)c1O,outcome,[1],inactive
same,outcome,[13],inactive
same,outcome,[2],inactive
same,outcome,[3],inactive
same,outcome,[4],inactive
same,outcome,[5],inactive
same,outcome,[7],inactive
same,outcome,[8],inactive
same,outcome,[9],inactive
same,outcome,[14],inactive
same,outcome,[15],inactive
same,AC50,[10],27.3 µM (active)
same,outcome,[11],inactive
same,outcome,[17],inactive
same,outcome,[19],inactive
CC(CC=O)CCCC(C)(C)O (stereo unspecified),outcome,[1],inactive
same,outcome,[13],inactive
same,outcome,[2],inactive
same,outcome,[3],inactive
same,outcome,[4],inactive
same,outcome,[6],inactive
same,outcome,[8],inactive
same,outcome,[9],inactive
same,outcome,[14],inactive
same,outcome,[15],inactive
same,outcome,[10],inactive
same,outcome,[11],inactive
same,outcome,[12],inactive
same,outcome,[17],inactive
same,outcome,[19],inactive
CCOC(=O)c1ccccc1C(=C1C=C(Br)C(=O)C(Br)=C1)c1cc(Br)c(O)c(Br)c1,AC50,[1],39.3 µM (active)
same,AC50,[13],19.8 µM (active)
same,outcome,[2],inactive
same,outcome,[3],inactive
same,AC50,[4],20.7 µM (active)
same,outcome,[5],inactive
same,outcome,[6],inactive
same,outcome,[7],inactive
same,AC50,[8],24.8 µM (active)
same,outcome,[9],inactive
same,AC50,[15],25.9 µM (active)
same,outcome,[10],inactive
same,AC50,[11],34.4 µM (active)
